# Screening data (PubChem)
# A selection: hits, their analogues and other compounds. The true share with any hit is near 2.4%.
# HSF1 activator: HSF-1 activators, primary screen, NIH3T3-HGL cells, MG132 stress, luminescence, single point | NIH3T3-HGL HSF-1 luciferase reporter, 8 h; 100% = twice DMSO control signal | activation, % at 9 µM | 300,000 tested, 1.7% active | AID 504408, 2011;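 active = mean replicate activation of at least 50% with a set share of replicates each reaching 50%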;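 also: 0% = median of the neutral control wells and 100% = twice that signal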
# NOD2-RIPK2 inh: NOD2-RIPK2 binding disruptors in cells, primary screen, fluorescence, CHO cells, BLA complementation; CCF4 ratio; inhibition, % at 4.98 µM; 360,000 tested, 0.38% active; AID 624267, 2012; in the data active = inhibition above about 21%;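 also: 0% = vehicle only and 100% = reference blocker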
# HSF1 inh: HSF1 inhibitors in luciferase reporter cells, primary screen, cell-based, NIH3T3, luminescence. NIH3T3-HGL HSE-luciferase, MG132-induced, luminescence 8 h; active compounds read low. 300,000 tested, 0.77% active. activity change, negative = inhibition, % at 7.5 µM (by protocol);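 active = more than half of replicate wells show activity change below -50%, luminescence cut by over half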;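 also: luciferase reports HSF-1 transcriptional activity via heat shock element; 0% = median of DMSO wells and -100% = zero luminescence signal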
# TLR4-MyD88 BLA: inhibitors of TLR4-MyD88 association in cells, primary screen, cell-based, HeLa CL3-4, BLA complementation, FRET ratio | Toll-like receptor 4 (Homo sapiens) + Myeloid differentiation primary response protein … | HeLa CL3-4 TLR4/MyD88 BLA complementation | inhibition, % at 8.4 µM | 200,000 tested, 0.18% active; in the data active = inhibition above about 25%;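 also: 0% = vehicle and 100% = reference inhibitor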
# TLR9-MyD88 inh: inhibitors of TLR9-MyD88 association in cells, primary screen, cell-based, CHO, BLA complementation, fluorescence; Toll-like receptor 9 (Homo sapiens) + Myeloid differentiation primary response protein …; CCF4 FRET ratio; inhibition, % at 4.98 µM; 340,000 tested, 0.21% active; AID 504734, 2011;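 active = inhibition above the mean over all tested compounds plus 3 SD, cut at about 21% in these data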;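 also: 0% = DMSO only wells and 100% = clavulanate BLA inhibitor control wells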
# The depositor's hits bear a star; . = not tested or not shown.
SMILES,HSF1 activator,NOD2-RIPK2 inh,HSF1 inh,TLR4-MyD88 BLA,TLR9-MyD88 inh
O=C(CCCN1C(=O)c2cccc3cccc(c23)C1=O)Nc1ccon1,113*,9,49,2,.
CC(=O)c1sc(NC(=O)c2ccc(C(C)(C)C)cc2)nc1C,-13,1,-15,5,2
O=C(Nc1ccccc1)Nc1nc(-c2ccccc2)cs1,3,2,-9,.,-1
COc1ccc(CNc2nc3ccccc3n2CCN2CCCCC2)c(OC)c1,74*,-6,31,4,10
CN1CCN(S(=O)(=O)c2cc([N+](=O)[O-])ccc2N/N=C/c2ccc(Cl)cc2)CC1,-13,5,-9,-9,-1
Cc1ccc(S(=O)(=O)N2CCOCC2)cc1NC(=O)COC(=O)c1cccnc1Cl,54*,5,6,-9,-6
Cc1cccc(OCC(=O)OC2CCN(C)CC2)c1,-61,6,-55*,12,-7
CC(C)(C)c1ccc(CC(=O)N2CCC2(C)C(=O)N2CCCCC2)cc1 (centres undefined),.,-8,.,.,.
CC(=O)Oc1ccc2c(c1)O/C(=C\c1ccncc1)C2=O,1,31*,-1,.,13
Nc1nonc1C(=O)NCCNC(=O)c1ccc(Cl)cc1,5,-9,-7,.,-1
O=[N+]([O-])c1ccc(-c2nc(C(Cl)Cl)c3ccccc3n2)cc1,115*,-6,65,.,-5
COc1ccccc1NC(=O)N(Cc1ccco1)Cc1cc2ccc(C)c(C)c2[nH]c1=O,108*,3,79,8,4
CCN(CC)C(=O)C1=C(C)N(CCCN2CCCC2=O)C(=O)C(CC(=O)NCCCN(C)C)C1 (centres undefined),.,-5,.,.,3
Cc1cccc(C(=O)N2CCCC(c3nc(-c4ccc(C)o4)no3)C2)c1 (centres undefined),61*,11,42,.,3
COc1ccc(C2C3=C(CCCC3=O)N(CC(=O)O)C3=C2C(=O)CCC3)cc1Cl,77*,1,30,.,-12
Cc1ccccc1Oc1nc2c(C)cccn2c(=O)c1/C=C(\C#N)C(=O)NC1CCS(=O)(=O)C1 (centres undefined),72*,-4,43,.,-1
CCOc1ccc(C(=O)C2CCN(CC(=O)Nc3ccccc3N3CCOCC3)CC2)cc1,-4,-7,14,-1,-1
CCNC(=S)Nc1ccc(Oc2ccccc2)cc1,28,3,5,-5,8
Cc1cccn2cc(-c3ccccc3)nc12,69*,-9,30,-15,2
Cc1ccc(S(=O)(=O)CCc2nnc(NC(=O)c3cnccn3)s2)cc1,3,-3,-2,-12,4
Cc1ccc(C(=O)Nc2ccc3c(c2)OCCO3)cc1,-6,7,-3,.,6
C[C@H](CO)N1C[C@H](C)[C@@H](CN(C)Cc2ccncc2)Oc2c(NS(=O)(=O)c3cn(C)cn3)cccc2C1=O,.,0,.,.,-3
CC(=C/C(=O)O)/C=C/c1ccc([N+](=O)[O-])cc1,.,-9,.,0,-7
CCCCNc1c(-c2ccc(SC(C)CC)cc2)nc2cnccn12 (centres undefined),.,69*,.,.,54*
N#CCCn1nnc(-c2ccccc2F)n1,-71,8,-63*,15,-7
SMILES,HSF1 activator,NOD2-RIPK2 inh,HSF1 inh,TLR4-MyD88 BLA,TLR9-MyD88 inh
Nc1ncnc2c1ncn2[C@@H]1O[C@H](C(=O)NS(=O)(=O)c2cccs2)[C@@H](O)[C@H]1O,.,4,.,.,.
Fc1cccc(Nc2ncnc3c2cnn3-c2ccccc2)c1,53*,11,27,.,4
CC1(C)c2[nH]c3ccccc3c2C[C@H]2C(=O)N(CCCO)CC(=O)N21,6,-2,-8,.,-6
O=C(Cc1coc2ccc3ccccc3c12)NC1CCCc2ccccc21 (centres undefined),65*,-10,35,-5,-11
O=C(O)/C=C/C(=O)Nc1ccc(Oc2ccccc2)cc1,-59,-8,-54*,.,-2
O=C(Cn1nc(-c2ccccc2)ccc1=O)N1CCCCC1,-82,-1,-79*,.,2
COc1cccc(/C=C/C(=O)NNC(=O)c2ccco2)c1OC,.,-1,.,.,-10
O=C(CN1CCN(c2ccccc2F)CC1)NC(=O)NC1CCCCC1,.,-10,.,.,5
CNC[C@@H]1Oc2cc(Br)ccc2S(=O)(=O)N([C@@H](C)CO)C[C@H]1C,.,3,.,.,-4
COc1cccc(C(=O)Nc2cc3c(cc2Cl)OCCCO3)c1,54*,-9,18,-11,10
COc1ccc(/C=C/C(=O)NC(C)C)cc1Br,.,-9,.,-10,5
O=C(Cn1[nH]c(=O)c2ccccc2c1=O)NC1CCCCCC1,7,-11,9,-2,-1
O=[N+]([O-])c1ccccc1N/N=C\c1ccccc1F,65*,-2,28,.,10
CSCCC(NC(=O)CCC(=O)OCC(=O)[C@@]1(O)CCC2[C@@H]3CCC4=CC(=O)C=C[C@]4(C)C3[C@@H](O)C[C@@]21C)C(=O)O (some centres undefined),-59,5,-52*,.,1
COc1ccc(/C=C/C(=O)Oc2ccc(C)c(C)c2)cc1OC,22,-3,4,-4,-5
Cc1cc(=O)n2[nH]c(=O)c(N=Nc3ccccc3)c2[nH]1,-74,-11,-64*,3,-8
CCCCCCOC(=O)C1=C(C)NC(=O)NC1c1ccc(O)cc1 (centres undefined),19,0,1,5,3
Cc1c(NC(=O)CSc2nc3ccccc3c(=O)n2C(C)C)c(=O)n(-c2ccccc2)n1C,.,-8,.,.,-5
Cc1cc(NC(=O)CSc2nc3c(cc2C#N)CCCC3)no1,71*,9,45,3,7
CCOC(=O)C1=CN(Cc2cccc(Br)c2)S(=O)(=O)N(CC)C1C (centres undefined),.,-10,.,.,-9
Cc1ccc(NS(=O)(=O)c2cc(C(=O)N3CCc4ccccc4C3)ccc2Cl)cc1,67*,3,31,-27,-9
CC(C)C[C@H]1COc2cccc(N(C)CCO)c2S(=O)(=O)N1,.,6,.,.,.
CC(C)C(C)N(Cc1ccc(C(=O)O)cc1)C(=O)c1ccc2ccccc2n1 (centres undefined),58*,-2,18,.,-2
C#CCOCCOCCOCCNc1nc(N2CCOCC2)nc(N2CCN(C(=O)CCCCCCCCCCNC(=O)[C@H]([C@@H](C)CC)n3cc(CCCCN=C(N)N)nn3)CC2)n1,.,5,.,.,4
Cc1ccc(C)c(-c2nn(-c3cc(N4CCN(CCO)CC4)ccc3[N+](=O)[O-])c(=O)c3ccccc23)c1,30,22*,5,-14,3
O=C(CCn1nnnc1CN1CCOCC1)N1CCC(c2ccccc2F)C1 (centres undefined),5,-2,-1,.,-12
Cc1c(C(=O)NCc2ccc3c(c2)OCCO3)sc(=O)n1Cc1ccc(S(=O)(=O)N(C)C)cc1,.,6,.,.,.
Nn1c(SCc2ccc(Br)cc2)nnc1-c1cccnc1,6,-4,4,.,0
CCCCC(=O)Nc1ccc2c(c1)nc(CCN1CCN(c3ccccn3)CC1)n2C,-14,1,-10,.,-7
